38 compounds from PubChem BioAssay (NCI) can be followed below.

The structures appear in SMILES notation. This is part of a sample that, as a whole, favours compounds with a hit. Of some 83,000 tested, about 20% had one in any assay.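 Compound tested at a single concentration for 48 hours in 96-well plates; a percent growth value below 10 was scored as active.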 Activity calls are given as the source filed them.

In this assay the test system is RPMI-8226 leukemia. Kind of assay: NCI-60 one-dose screen, 48 h (100 = growth as untreated, 0 = no growth, -100 = all killed). To be noted: 10 µM.
With `CCc1ccc(-c2ccc(-n3nc(C)c4c(N)nc(Cc5ccccc5)nc43)cc2)cc1`, the growth is 86% (inactive).

As for `O=C(Nc1ccc(F)cc1)c1cc2ccccc2cc1O`, the growth was 37.9% (inactive).

For `Nc1nccc(OCCO)n1`, the growth is 108% (inactive).

With `COc1cc(-c2nn(-c3ccc(NC(=O)NCCNS(=O)(=O)c4ccc(F)cc4)cc3)cc2-c2ccncc2)ccc1Cl`, the growth is -21.6% (active).

For the compound `O=C(Nc1ccc2c(O)cc(S(=O)(=O)O)cc2c1)c1ccc([N+](=O)[O-])cc1`, the growth was 92.9% (inactive).

As to `COC(=O)C1(O)NC(=C(C#N)C#N)C(C#N)=C1C(=O)c1ccc(OC)c(OC)c1` (stereo not drawn), the growth was 90.1% (inactive).

Turning to `C=CCn1c(SCC(=O)Nc2ccc(C(=O)/C=C/c3ccc(OC)cc3)cc2)nnc1-c1ccc(OC)c(OC)c1`, the growth was 34.3% (inactive).

With `COc1cc(NC(=O)Nc2cnc(Nc3ccc(N4CCOCC4)cc3)nc2Oc2cccc(OC)c2)cc(OC)c1`, the growth was 53.3% (inactive).

Turning to `O=C(CCl)Nc1ccc(Cc2ccc(NC(=O)CCl)cc2)cc1`, the growth was -32.9% (active).

For the compound `Cc1cc(SCc2ccccc2)nc(N)n1`, the growth is 105% (inactive).

Turning to `Cc1nn(-c2ccc(-c3ccc(OC(F)(F)F)cc3)cc2)c2nc(Cc3ccccc3)nc(N)c12`, the growth is 92.1% (inactive).

On to `O=C(Nc1nc(-c2ccccc2)nc2c1sc(=S)n2-c1ccccc1)C(F)(F)F`, for which the growth is 88.5% (inactive).

With `S=c1cnc2ccccc2[nH]1`, the growth was 100% (inactive).

For `O=C(CSc1nnc(-c2ccc(Cl)cc2)o1)Nc1ccc(C(=O)/C=C/c2ccc(Cl)cc2)cc1`, the growth is 92.5% (inactive).

As for `CN(C)CCN(Cc1ccccc1)c1ccc2ccccc2n1`, the growth was 89.5% (inactive).

On to `CCN(CC)CCOc1cccc2c1C(=O)c1cccc(OCCN(CC)CC)c1C2=O`, for which the growth is 11% (inactive).

With `O=C(NCCCNS(=O)(=O)c1ccc(Cl)cc1)Nc1ccc(-n2cc(-c3ccncc3)c(-c3ccc(Cl)c(O)c3)n2)cc1`, the growth is 18.7% (inactive).

For the compound `C1CN(CC2CCC(CN3CCOCC3)O2)CCO1` (stereo not drawn), the growth is 92.3% (inactive).

With `NC(N)=N/N=C(\c1ccccc1)C(O)c1ccccc1` (stereo not drawn), the growth is 94.5% (inactive).

In the case of `N#CC1=C(N)Oc2cc(N)ccc2C1c1cccnc1` (stereo not drawn), the growth is 106% (inactive).

As to `CCOC(=O)c1cc(C(=O)c2cc(OC)cc(OC)c2)n2nc(C)ccc12`, the growth was 12.2% (inactive).

On to `COc1cc(C)ccc1Oc1nc(Nc2ccc(N3CCOCC3)cc2)ncc1NC(=O)Nc1cc(C(F)(F)F)cc(C(F)(F)F)c1`, for which the growth was 61.9% (inactive).

Take `COc1ccc(/C=C2\CCCC3C2=Nc2ccccc2NC3c2ccc(OC)cc2)cc1` (stereo not drawn): the growth was 25.7% (inactive).

Take `CCN(CC)CC(=O)N(CC)c1ccc(C)c(Cl)c1`: the growth is 97.2% (inactive).

With `O=C(CC(CC(=O)c1ccccc1)c1ccccc1O)c1ccccc1`, the growth was 85.2% (inactive).

Regarding `C=C(C)[C@@H]1CC[C@]2(COCCC#N)CC[C@]3(C)[C@H](CC[C@@H]4[C@@]5(C)Cc6c([nH]c7ccccc67)C(C)(C)[C@@H]5CC[C@]43C)[C@@H]12`, the growth is 86.1% (inactive).

As to `COc1cc(-c2nn(-c3cccc(NC(=O)CCN4CCN(Cc5ccccc5)CC4)c3)cc2-c2ccncc2)ccc1Cl`, the growth is -23.2% (active).

`Cc1cc(=O)n2nnc3cc(Cl)c(Cl)cc3n12`: the growth is 97.4% (inactive).

Turning to `O=C(/C=C/C=C/c1c(C2CC2)nc2ccccc2c1-c1ccc(F)cc1)c1cccs1`, the growth was -26.6% (active).

Turning to `CC(=O)[C@H]1CC[C@]2(C)[C@@H]1CC[C@@H]1[C@@]3(C)CC(CCC#N)(CCC#N)C(=O)C(C)(C)[C@@H]3CC[C@]12C`, the growth was 107% (inactive).

In the case of `CCNCC(=O)Nc1ccc(C(=O)OCC)cc1`, the growth was 104% (inactive).

Take `S=C(NCc1ccccc1)NCc1ccccc1`: the growth was 100% (inactive).

In the case of `NNC(=O)Oc1c(Cl)cc(Cl)cc1[N+](=O)[O-]`, the growth was 105% (inactive).

Turning to `CN1CCN(CCC(=O)Nc2cccc(-n3cc(-c4ccncc4)c(-c4ccc(Cl)c(O)c4)n3)c2)CC1`, the growth was 19.9% (inactive).

Consider `O=S(=O)(O)c1cccc(Nc2ccc3ccccc3c2)c1`, for which the growth was 95.5% (inactive).

Take `CCN(CC)CCOc1ccc2c(c1O)C(=O)c1ccccc1C2=O`: the growth was 90.3% (inactive).

For `S=C(SSC(=S)N(c1ccccc1)c1ccccc1)N(c1ccccc1)c1ccccc1`, the growth was 97.1% (inactive).

`CN1CCN(CC(=O)Nc2cccc(-n3cc(-c4ccncc4)c(-c4ccc(Cl)c(O)c4)n3)c2)CC1`: the growth was 15.9% (inactive).
